# Compound activity from PubChem.
# SENP8 block-1: SENP8 protease inhibitors, primary screen, biochemical, luminescence; Sentrin-specific protease 8 (Homo sapiens), Q96LD8; purified SENP8, Z-RLRGG-aminoluciferin cleavage; inhibition, % at 10 µM; hit rate 1.2% among 330,000; AID 2540, 2010; in the data active means inhibition above about 50%
# Target sequence (Q96LD8 whole entry, looked up): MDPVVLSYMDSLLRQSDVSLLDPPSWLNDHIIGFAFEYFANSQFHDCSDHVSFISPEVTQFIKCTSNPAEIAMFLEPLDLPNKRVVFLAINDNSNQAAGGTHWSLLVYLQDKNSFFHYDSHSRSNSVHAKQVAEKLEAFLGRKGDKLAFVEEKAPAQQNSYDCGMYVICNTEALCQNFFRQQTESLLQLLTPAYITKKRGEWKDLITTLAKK
# SENP8 block-2: human SENP8 protease inhibitors, primary screen, biochemical, fluorescence, Nedd8 protein substrate, uHTS; Sentrin-specific protease 8 (Homo sapiens), Q96LD8; recombinant SENP8; inhibition, % at 20 µM; hit rate 0.64% among 360,000; in the data active means inhibition mostly above about 40%, no sharp cut-off; inactive means mostly below about 27%
# HSP90 refold inh: HSP90 inhibitors, primary screen, cell lysate, luminescence; Heat shock protein HSP 90 (rabbit reticulocyte lysate; luciferase refolding); Rabbit reticulocyte lysate, luciferase refolding luminescence, 3 h; inhibition, % at 5.6 µM; hit rate 0.91% among 290,000;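 active means inhibition above the screen-wide mean plus 3 SD, computed separately per campaign, cut at about 16% in these data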;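 further: 0% = DMSO wells and 100% = 60 µM geldanamycin wells; inhibitors lower the luminescence because luciferase stays unfolded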
# SENP6 block: SENP6 protease inhibitors, primary screen, biochemical, luminescence, uHTS. inhibition, % at 10 µM. Recombinant SENP6 catalytic domain, aminoluciferin luminescence. hit rate 1.8% among 330,000;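 active means inhibition above about 50% at the single tested dose, limit read from the data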;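 further: plate controls were DMSO wells with enzyme for no effect and DMSO wells lacking enzyme for full effect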
# SENP7 block: SENP7 protease inhibitors, primary screen, biochemical, luminescence, uHTS. Sentrin-specific protease 7 (Homo sapiens), Q9BQF6. recombinant SENP7, Z-RLRGG-aminoluciferin luminescence, 40 min. inhibition, % at 5 µM. hit rate 1.5% among 330,000. AID 434973, 2010;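 active means inhibition above about 50% at the single test dose, limit read from the data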;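 further: plate controls were DMSO with enzyme for no effect and no enzyme buffer wells for full effect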
# SENP8 conf: SENP8 protease inhibitors, retest, confirmation, biochemical, luminescence, single concentration; AID 488912, 2010; Recombinant SENP8, Z-RLRGG-aminoluciferin luminescence, 60 min; hit rate 40% among 6,200; shares compounds with SENP7 block; inhibition, % at 12.5 µM;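 active means mean inhibition across replicates above about 50%, limit read from the data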
# SENP6 conf: SENP6 protease inhibitors, confirmation, biochemical, luminescence, single concentration; shares compounds with SENP7 block; recombinant SENP6, Z-RLRGG-aminoluciferin luminescence; hit rate 58% among 6,200; AID 488915, 2010; inhibition, % at 12.5 µM
# SENP7 confirm: SENP7 protease inhibitors, retest, confirmation, biochemical, luminescence, single concentration | shares compounds with SENP7 block | recombinant SENP7, Z-RLRGG-aminoluciferin luminescence, 40 min | inhibition, % at 12.5 µM | hit rate 69% among 6,200
# Casp3 select: caspase-3 protease inhibitors, confirmation, selectivity assay for SENP inhibitor project, biochemical, single concentration; shares compounds with SENP7 block; purified caspase-3, Z-DEVD-aminoluciferin luminescence, 60 min; inhibition, % at 12.5 µM; hit rate 60% among 6,200; AID 488918, 2010;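 active means mean inhibition above about 50%, limit read from the data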;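 further: plate controls were enzyme with DMSO for no effect and wells without caspase-3 for full effect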
# Target sequence (P42574 28-227 limits assumed): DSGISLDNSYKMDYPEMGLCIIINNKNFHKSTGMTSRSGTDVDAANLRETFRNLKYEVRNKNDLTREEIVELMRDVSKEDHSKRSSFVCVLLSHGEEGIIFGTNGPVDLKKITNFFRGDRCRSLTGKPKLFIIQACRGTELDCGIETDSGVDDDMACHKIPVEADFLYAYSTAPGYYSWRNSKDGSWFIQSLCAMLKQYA
# SENP luc ctr: luminescence interference (SENP counter-screen); Pre-incubated SENP8/Z-RLRGG-aminoluciferin, luciferase luminescence interference; hit rate 39% among 6,200; shares compounds with SENP7 block; inhibition, % at 12.5 µM;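 active means mean inhibition above about 50% when retested at one dose, limit read from the data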;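 further: plate controls were DMSO wells with completed reaction for no effect and substrate without enzyme for full effect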
# * hit, by the source's call; · = not tested or not shown. Only some compounds are listed: those with a hit (about 2.7% of all), similar ones and a draw of the others.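 How the source made its calls, unless noted: active means mean inhibition above about 50% in the one-dose retest (limit read from the data); inactive means the rest.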
SMILES,SENP8 block-1,SENP8 block-2,HSP90 refold inh,SENP6 block,SENP7 block,SENP8 conf,SENP6 conf,SENP7 confirm,Casp3 select,SENP luc ctr
COc1ccc(-c2cc(C(=O)N3CCCCCC3)no2)cc1,38,21,10,57*,48,41,50*,83*,56*,24
Cc1ccc(NC(=O)c2cccc(Oc3ccc([N+](=O)[O-])cc3)c2)c(C(=O)O)c1,24,16,-5,42,2,·,·,·,·,·
O=c1c2ccccc2sn1-c1ccc(F)cc1,74*,11,·,82*,36,84*,84*,96*,91*,84*
COc1ccc(/C=N/Nc2snc(SC)c2C#N)cc1OC,19,-272,-6,61*,4,6,8,33,12,3
O=C(Nc1ccncc1)C1COc2ccccc2O1 (configuration not stated),0,21,2,0,-6,·,·,·,·,·
Cc1ccc(-c2nc(-c3ccncc3)no2)cc1Cl,23,12,1,30,55*,23,20,35,39,11
CCCCn1nnnc1C(c1cc2ccccc2o1)N1CCOCC1 (configuration not stated),·,3,·,·,·,·,·,·,·,·
COc1ccc(C(C(=O)Nc2ccc3c(c2)OCO3)N(C)C(=O)Cc2c[nH]c3ccccc23)cc1 (configuration not stated),-1,12,2,1,7,·,·,·,·,·
N/C(=N\OC(=O)c1cccc2ccccc12)c1ccccn1,69*,-45,15,80*,77*,81*,79*,94*,79*,84*
Nc1c(Cl)cc2c(c1Oc1ccccc1)C(=O)c1ccccc1C2=O,42,33,1,58*,-5,10,-3,6,6,2
COCCCN1C(=O)C(CC(=O)NCc2ccco2)CC(C(=O)N2CCOCC2)=C1C (configuration not stated),·,-5,·,·,·,·,·,·,·,·
O=[N+]([O-])c1ccc(/C=N/Nc2ncccc2[N+](=O)[O-])s1,27,33,·,41,91*,23,22,19,35,6
CC1Sc2ccccc2N(CC(=O)N(C(C)C)C(C)C)C1=O (configuration not stated),-12,22,-3,-8,-2,·,·,·,·,·
COC(=O)c1cc(=O)nc2scc(C)n12,-6,-3,7,0,14,·,·,·,·,·
COc1ccc(Nc2c([N+](=O)[O-])ccc3c2=NC2(CCCCC2)N=3)cc1,1,19,0,12,-1,·,·,·,·,·
O=C(/C=C/c1ccco1)Nc1cc(Cl)ccc1C(=O)O,56*,-44,-1,73*,7,72*,71*,88*,70*,75*
CCCC1=NN(c2ccc([N+](=O)[O-])cc2)C(=O)/C1=C\N(C)C,95*,52*,1,95*,96*,97*,97*,102*,97*,97*
Cc1ccc(Nc2nc(-c3ccccc3)cs2)nc1,91*,-1,15,-23,89*,85*,97*,102*,84*,72*
c1cc2[nH]c3ccncc3c2cn1,·,-6,·,·,·,·,·,·,·,·
